Laboratory results published in the supplement of paper PMC9177965.

Tests used:
[1] = test system: HT29 RNF43 G659fs (RNF43 659mut, CRISPR-edited); assay: cell viability activity relative to DMSO (negative = inhibition); higher = more viable cells (less growth inhibition); conditions: 5 µM; 96 h
Method: (§1)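 Broad Repurposing Library primary screen at a single dose of 5 uM. HT29 sg-Ctrl and HT29 RNF43 G659fs CRISPR-edited isogenic cells were seeded at 2500 cells/well in 384-well plates in duplicate and treated for 96 h. Viability was read by CellTiter-Glo and reported as % activity relative to DMSO, with MG132 as the positive control (negative = growth inhibition).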

[2] = test system: HT29 sg-Ctrl (RNF43 wildtype); assay: as above; conditions: 5 µM; 96 h
Method: as §1

Compound	cell viability activity [1]	cell viability activity [2]
COc1ccc2c(c1)c(C1=C(c3c[nH]c4ccccc34)C(=O)NC1=O)cn2CCCN(C)C	-75.2%	-88.9%
Nc1ncnc2c1c(-c1cnc3[nH]ccc3c1)nn2C1CCCC1	-84.8%	-78.7%
CC[C@@H]1C(=O)N(C)c2cnc(Nc3ccc(C(=O)NC4CCN(C)CC4)cc3OC)nc2N1C1CCCC1	-83.2%	-90.4%
COc1cc(N2CCC(N3CCN(C)CC3)CC2)ccc1Nc1ncnc(Nc2ccccc2S(=O)(=O)C(C)C)n1	-33.3%	-27.7%
COc1cc2c(Nc3ccc(Cl)c(Cl)c3F)ncnc2cc1OC[C@@H]1C[C@@H]2CN(C)C[C@@H]2C1	-90.6%	-90.3%
CC[C@H](CO)Nc1nc(NCc2ccc(-c3ccccn3)cc2)c2ncn(C(C)C)c2n1	-92%	-92.1%
O=C(CCCCCCNC(=O)c1cnc(N(c2ccccc2)c2ccccc2)nc1)NO	-34.4%	-45.9%
Clc1ccc(NN=C(c2ccccc2)c2ccccn2)nc1	-70.7%	-65.6%
CC(C)(C)c1ccc(C(=O)CCCN2CCC(OC(c3ccccc3)c3ccccc3)CC2)cc1	-79.7%	-92.1%
Cc1nc2ccccc2n1Cc1ccc(Cl)cc1	-60.5%	-39.4%
O=C(Nc1ccccc1-c1cn2c(CN3CCNCC3)csc2n1)c1cnc2ccccc2n1	-74.8%	-81.8%
Cn1c(=O)n(-c2ccc(C(C)(C)C#N)cc2)c2c3cc(-c4cnc5ccccc5c4)ccc3ncc21	-56.8%	-44.1%
COC(=O)C1=C(C)NC(C)=C(C(=O)OC2CCCN(Cc3ccccc3)C2)C1c1cccc([N+](=O)[O-])c1 (stereo not given)	-85.8%	-85.6%
COc1cc(/C=C/c2ccc(OC)cc2OC)cc(OC)c1	-65.4%	-75.7%
C=CCc1cccc(/C=N/NC(=O)CN2CCN(Cc3ccccc3)CC2)c1O	-71.9%	-42.7%
C#C[C@]1(O)CC[C@H]2[C@@H]3CCC4=C(CCC(=O)C4)[C@H]3CC[C@@]21C	-62.8%	-59.4%
COc1ccc2[nH]c3c(-c4cccc5ccccc45)nccc3c2c1	-69.1%	-60.2%
Cc1[nH]nc2ccc(-c3cncc(OC[C@@H](N)Cc4ccccc4)c3)cc12	-89.5%	-90.7%
COc1ccc(-c2cc3c(C)nc(N)nc3n([C@H]3CC[C@H](OCCO)CC3)c2=O)cn1	-94%	-84.6%
CN(C)/N=N/c1[nH]cnc1C(N)=O	-31.5%	-26.5%
CN[C@H]1CN(c2ccc3c(=O)c(C(=O)O)cn(-c4nccs4)c3n2)C[C@@H]1OC	-60.3%	-30.9%
Cc1nc(C#Cc2ccnc(Cl)c2)c(C)n1-c1ccc(OC(F)(F)F)cc1	-25.5%	-18.5%
CN(C)c1ccc(C(=O)NCCCCCCC(=O)NO)cc1	-84.4%	-82%
CCCCCCCC/C=C/CCCCCCCC(=O)OC[C@H]1O[C@@H](n2ccc(N)nc2=O)C(F)(F)[C@@H]1O	-42%	-51.8%
O=C(NOC[C@H](O)CO)c1ccc(F)c(F)c1Nc1ccc(I)cc1F	-81.1%	-85%

Compound	cell viability activity [1]	cell viability activity [2]
CC(C)(C)c1nc(-c2cccc(NS(=O)(=O)c3c(F)cccc3F)c2F)c(-c2ccnc(N)n2)s1	-69.4%	-68.4%
CC[C@]1(O)C[C@H]2CN(CCc3c([nH]c4ccccc34)[C@@](C(=O)OC)(c3cc4c(cc3OC)N(C=O)[C@H]3[C@@](O)(C(=O)OC)[C@H](OC(C)=O)[C@]5(CC)C=CCN6CC[C@]43[C@@H]65)C2)C1	-28.3%	-54.5%
C[C@H]1O[C@@H](O[C@H]2[C@@H](O)C[C@H](O[C@H]3[C@@H](O)C[C@H](O[C@H]4CC[C@@]5(C)[C@H](CC[C@@H]6[C@@H]5C[C@@H](O)[C@]5(C)[C@@H](C7=CC(=O)OC7)CC[C@]65O)C4)O[C@@H]3C)O[C@@H]2C)C[C@H](O)[C@@H]1O	-89.3%	-90.8%
CCCCCCCCCCC(CO)CCCCCCCC (stereo not given)	-65.4%	-76.7%
CCc1cnn2c(NCc3ccc[n+]([O-])c3)cc(N3CCCC[C@H]3CCO)nc12	-88.2%	-84.3%
C[C@H](Oc1ccc(S(C)(=O)=O)cc1C(=O)N1CCN(c2ncc(C(F)(F)F)cc2F)CC1)C(F)(F)F	-65.2%	-57.9%
CN[C@H](C(=O)N[C@H](C(=O)N(C)[C@H](/C=C(\C)C(=O)O)C(C)C)C(C)(C)C)C(C)(C)c1ccccc1	-56.6%	-33.2%
O=C(Nc1nc2ccc(NC(=O)C34CC5CC(CC(C5)C3)C4)cc2s1)c1ccccc1	-37.7%	-29.4%
O=C(/C=C\n1cnc(-c2cc(C(F)(F)F)cc(C(F)(F)F)c2)n1)N1CC(F)(F)C1	-72.2%	-68%
Cc1nc(NC(=O)N2CCC[C@H]2C(N)=O)sc1-c1ccnc(C(C)(C)C(F)(F)F)c1	-49.8%	-16%
COc1cc(NC(C)CCCN)c2ncccc2c1 (stereo not given)	-52.7%	-22.4%
C=C[C@@](C)(/C=C/c1ccc(O)cc1)CCC=C(C)C	-39.5%	-49.8%
Cc1cnc(Nc2ccc(F)cc2Cl)nc1-c1c[nH]c(C(=O)N[C@H](CO)c2cccc(Cl)c2)c1	-73.7%	-76%
Nc1c2ccccc2nc2ccccc12	-86.1%	-86.8%
Cn1cc(C2=C(c3cn(CCCSC(=N)N)c4ccccc34)C(=O)NC2=O)c2ccccc21	-81.3%	-73.6%
CC(C)c1ccc(C(=O)N=C(N)N)cc1S(C)(=O)=O	-25.7%	-5.71%
CC(C)(C)CC(C)(C)c1ccc(OCCOCC[N+](C)(C)Cc2ccccc2)cc1	-98.5%	-97.2%
CCN(CC)CCNc1ccc(CO)c2sc3ccccc3c(=O)c12	-23.1%	-27.7%
COC(=O)[C@H]1[C@H]2C[C@@H]3c4[nH]c5cc(OC)ccc5c4CCN3C[C@H]2C[C@@H](OC(=O)c2cc(OC)c(OC)c(OC)c2)[C@@H]1OC	-26.1%	-40.7%
CCN(CC)CCNC(=O)c1ccc(NC(C)=O)cc1	-53.2%	-3.92%
CCN(c1cc(C#CCN2CCOCC2)cc(C(=O)NCc2c(C)cc(C)[nH]c2=O)c1C)[C@H]1CC[C@H](N(C)CCOC)CC1	-37.5%	-35.6%
NS(=O)(=O)C#Cc1ccccc1	-68.8%	-72.2%
COc1cc(OC)cc(N(CCNC(C)C)c2ccc3ncc(-c4cnn(C)c4)nc3c2)c1	-70.3%	-64.7%
COc1ccc2[nH]c(C(=O)c3ccccc3)cc2c1	-61.7%	-55.7%
CNC(=O)c1cccc(-c2ccc3c(N4CCOC[C@@H]4C)nc(N4CCOC[C@@H]4C)nc3n2)c1	-62.5%	-42.8%
